{"source": "the supplement of paper PMC11026393", "test_system": "H1299", "assay": "difference in mean normalized H2B-mRuby nuclear fluorescence intensity relative to DMSO control (normalized intensity difference (DMSO = 0)); higher = stronger increase in transgene reporter fluorescence", "conditions": "24 h", "description": "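Cancer cell lines stably expressing H2B-mRuby2 from a lentiviral PGK promoter were treated with each drug for 24 h and imaged on a Leica DMI8 (ex 541-551 / em 565-605 nm). Nuclei were segmented in CellProfiler. The value is the difference in mean per-nucleus normalized H2B-mRuby intensity versus DMSO-treated cells (about 3 repeats x 4 fields). Doxorubicin is itself fluorescent. Dasatinib is in nM.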", "data": [{"smiles": "O=c1[nH]cc(F)c(=O)[nH]1", "note": "(concentration unit: uM)", "values": [{"measurement": "difference", "setting": "concentration: 1", "result": -0.0723}, {"measurement": "difference", "setting": "concentration: 2.5", "result": -0.0395}, {"measurement": "difference", "setting": "concentration: 5", "result": -0.107}, {"measurement": "difference", "setting": "concentration: 10", "result": -0.0707}, {"measurement": "difference", "setting": "concentration: 25", "result": -0.0709}]}, {"smiles": "Nc1ncn([C@@H]2O[C@H](CO)[C@@H](O)[C@H]2O)c(=O)n1", "note": "(concentration unit: uM)", "values": [{"measurement": "difference", "setting": "concentration: 1", "result": 0.0691}, {"measurement": "difference", "setting": "concentration: 2.5", "result": 0.0657}, {"measurement": "difference", "setting": "concentration: 5", "result": 0.123}, {"measurement": "difference", "setting": "concentration: 10", "result": 0.125}, {"measurement": "difference", "setting": "concentration: 20", "result": 0.109}]}, {"smiles": "N#CC[C@H](C1CCCC1)n1cc(-c2ncnc3[nH]ccc23)cn1", "note": "(concentration unit: uM)", "values": [{"measurement": "difference", "setting": "concentration: 1", "result": 0.0876}, {"measurement": "difference", "setting": "concentration: 2.5", "result": -0.0462}, {"measurement": "difference", "setting": "concentration: 5", "result": -0.0185}, {"measurement": "difference", "setting": "concentration: 10", "result": -0.0963}, {"measurement": "difference", "setting": "concentration: 25", "result": 0.115}]}, {"smiles": "CNC(=O)c1cc(Oc2ccc(NC(=O)Nc3ccc(Cl)c(C(F)(F)F)c3)cc2)ccn1", "note": "(concentration unit: uM)", "values": [{"measurement": "difference", "setting": "concentration: 1", "result": 0.0342}, {"measurement": "difference", "setting": "concentration: 2.5", "result": -0.0184}, {"measurement": "difference", "setting": "concentration: 5", "result": -0.0837}, {"measurement": "difference", "setting": "concentration: 10", "result": -0.0051}, {"measurement": "difference", "setting": "concentration: 25", "result": -0.155}]}, {"smiles": "CC[C@]1(O)C[C@H]2CN(CCc3c([nH]c4ccccc34)[C@@](C(=O)OC)(c3cc4c(cc3OC)N(C=O)[C@H]3[C@@](O)(C(=O)OC)[C@H](OC(C)=O)[C@]5(CC)C=CCN6CC[C@]43[C@@H]65)C2)C1", "note": "(concentration unit: nM)", "values": [{"measurement": "difference", "setting": "concentration: 2.5", "result": -0.165}, {"measurement": "difference", "setting": "concentration: 10", "result": -0.0783}, {"measurement": "difference", "setting": "concentration: 25", "result": -0.00792}, {"measurement": "difference", "setting": "concentration: 100", "result": -0.00267}, {"measurement": "difference", "setting": "concentration: 250", "result": -0.0899}]}, {"smiles": "CO[C@H]1C[C@@H]2CC[C@@H](C)[C@@](O)(O2)C(=O)C(=O)N2CCCC[C@H]2C(=O)O[C@H]([C@H](C)C[C@@H]2CC[C@@H](O)[C@H](OC)C2)CC(=O)[C@H](C)/C=C(\\C)[C@@H](O)[C@@H](OC)C(=O)[C@H](C)C[C@H](C)/C=C/C=C/C=C/1C", "note": "(concentration unit: nM)", "values": [{"measurement": "difference", "setting": "concentration: 2.5", "result": -0.0109}, {"measurement": "difference", "setting": "concentration: 10", "result": 0.177}, {"measurement": "difference", "setting": "concentration: 25", "result": 0.0761}, {"measurement": "difference", "setting": "concentration: 50", "result": 0.0674}, {"measurement": "difference", "setting": "concentration: 250", "result": 0.0406}]}, {"smiles": "Cn1c(=O)n(-c2ccc(C(C)(C)C#N)cc2)c2c3cc(-c4cnc5ccccc5c4)ccc3ncc21", "note": "(concentration unit: nM)", "values": [{"measurement": "difference", "setting": "concentration: 10", "result": 0.158}, {"measurement": "difference", "setting": "concentration: 50", "result": 0.191}, {"measurement": "difference", "setting": "concentration: 100", "result": 0.157}, {"measurement": "difference", "setting": "concentration: 250", "result": 0.0684}, {"measurement": "difference", "setting": "concentration: 500", "result": 0.0286}]}, {"smiles": "COc1cc(Nc2ncc3c(n2)-c2ccc(Cl)cc2C(c2c(F)cccc2OC)=NC3)ccc1C(=O)O", "note": "(concentration unit: nM)", "values": [{"measurement": "difference", "setting": "concentration: 10", "result": -0.0235}, {"measurement": "difference", "setting": "concentration: 50", "result": -0.0295}, {"measurement": "difference", "setting": "concentration: 250", "result": 0.00737}, {"measurement": "difference", "setting": "concentration: 500", "result": 0.159}, {"measurement": "difference", "setting": "concentration: 1000", "result": 0.136}]}]}
